The list is not random: actives were taken first. Their share in the collection is about 1.5%.
SARS 3CLpro inh: SARS-CoV 3CLpro protease inhibition; AID 1706; inhibition, % at 6 µM; recombinant SARS-CoV 3CLpro, quenched FRET peptide cleavage; 290,000 compounds, 0.14% hits; P0C6X7; in the data active means inhibition above about 12%
VHR inh abs: inhibitors of human VHR1 phosphatase (DUSP3). inhibition, % at 13.3 µM. P51452. 290,000 compounds, 0.52% hits. recombinant VHR phosphatase, pNPP absorbance; in the data active means inhibition above about 50%
CCHF vOTU inh: CCHFV vOTU protease inhibition; Pep-AMC fluorescence; inhibition, % at 11.5 µM; 370,000 compounds, 0.55% hits; AID 651958; in the data active means inhibition above about 30%
RecA intein inh: inhibitors of M. tuberculosis RecA intein splicing | 290,000 compounds, 0.75% hits | AID 2221 | inhibition, % (test concentration not listed) | cell-free RecA intein splicing, fluorescence; in the data active means inhibition above about 30%
Target sequence (P9WHJ3 whole entry, looked up): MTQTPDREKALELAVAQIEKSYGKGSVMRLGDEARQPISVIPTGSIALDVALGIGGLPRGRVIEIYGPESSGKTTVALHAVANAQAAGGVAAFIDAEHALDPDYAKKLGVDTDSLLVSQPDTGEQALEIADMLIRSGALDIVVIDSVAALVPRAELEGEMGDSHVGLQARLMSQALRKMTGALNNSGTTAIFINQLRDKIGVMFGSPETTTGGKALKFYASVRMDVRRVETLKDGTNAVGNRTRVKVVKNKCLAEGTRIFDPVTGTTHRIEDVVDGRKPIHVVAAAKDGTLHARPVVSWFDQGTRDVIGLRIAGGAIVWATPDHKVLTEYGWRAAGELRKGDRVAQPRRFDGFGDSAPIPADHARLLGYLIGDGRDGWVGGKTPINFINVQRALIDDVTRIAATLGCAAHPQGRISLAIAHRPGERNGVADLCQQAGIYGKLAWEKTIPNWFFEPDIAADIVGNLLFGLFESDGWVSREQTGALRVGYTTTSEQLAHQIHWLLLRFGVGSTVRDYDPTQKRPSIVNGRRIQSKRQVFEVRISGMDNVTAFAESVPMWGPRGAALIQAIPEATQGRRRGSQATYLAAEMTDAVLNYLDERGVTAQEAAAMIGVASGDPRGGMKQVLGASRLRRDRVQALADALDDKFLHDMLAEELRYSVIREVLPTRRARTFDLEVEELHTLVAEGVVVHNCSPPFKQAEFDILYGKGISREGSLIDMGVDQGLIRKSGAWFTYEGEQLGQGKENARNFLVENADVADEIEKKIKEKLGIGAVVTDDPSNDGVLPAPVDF
GFP chromophore: counter-screen GFP chromophore formation inhibition; shares compounds with RecA intein inh; 2,100 compounds, 83% hits; cell-free GFP chromophore formation, fluorescence; EC50, µM; AID 434968; call rule not given here
A number is an active result.

Screening Cc1cccc(C(=O)Nc2nnc(Cc3ccccc3)s2)c1 returned SARS 3CLpro inh inactive, VHR inh abs inactive, CCHF vOTU inh inactive and RecA intein inh inactive.
CCOC(=O)c1c(CC(C)C)csc1NC(=O)CCl was read as SARS 3CLpro inh inactive, VHR inh abs inactive, CCHF vOTU inh inactive, RecA intein inh 51.7 and GFP chromophore inactive.
CC(C)c1nnc(NC(=O)CCC(=O)N2CCN(Cc3ccc(F)cc3)CC2)s1 was read as SARS 3CLpro inh inactive, VHR inh abs inactive, CCHF vOTU inh inactive and RecA intein inh inactive.
Screening CCCCCCCCCCCCCCCC[N+](C)(C)CC returned CCHF vOTU inh inactive, RecA intein inh 44 and GFP chromophore 17.
Screening CCOc1cc(/C=N\Nc2ncc(F)c(N3CCOCC3)n2)ccc1Oc1nc(Cl)ncc1F returned SARS 3CLpro inh inactive, VHR inh abs inactive, CCHF vOTU inh inactive and RecA intein inh inactive.
For Cc1ccccc1N1C(=O)C(Cl)=C(N2CCOCC2)C1=O the results were SARS 3CLpro inh inactive, VHR inh abs inactive, CCHF vOTU inh inactive, RecA intein inh 59 and GFP chromophore 12.
`CC(NC(=O)COC(=O)c1cc(NS(=O)(=O)c2ccc(Cl)c([N+](=O)[O-])c2)ccc1O)C1CC2CCC1C2` (stereo not given) gave SARS 3CLpro inh inactive, VHR inh abs inactive, CCHF vOTU inh inactive, RecA intein inh 48 and GFP chromophore inactive.
`O=C(Oc1ccccc1N1C(=O)CCC1=O)c1ccco1` gave SARS 3CLpro inh inactive, VHR inh abs inactive, CCHF vOTU inh inactive, RecA intein inh 36 and GFP chromophore inactive.
For Cc1ccccc1CS(=O)(=O)c1nnc([C@H](Cc2ccccc2)NC(=O)OC(C)(C)C)o1 the results were SARS 3CLpro inh inactive, VHR inh abs inactive, CCHF vOTU inh inactive, RecA intein inh 41 and GFP chromophore 12.
Screening COc1ccccc1N(C)S(=O)(=O)c1ccc(Cl)c(C(=O)NNC(=O)c2ccccc2O)c1 returned SARS 3CLpro inh inactive, VHR inh abs inactive, CCHF vOTU inh inactive and RecA intein inh inactive.
C/C=C/c1ccc(OCCn2nnc3ccccc32)c(OC)c1 was read as SARS 3CLpro inh inactive, VHR inh abs inactive, CCHF vOTU inh inactive and RecA intein inh inactive.
`COc1ccc(N2CCN(C(=O)COC(=O)c3ccc(-n4nc(C)cc4C)cc3)CC2)cc1` gave CCHF vOTU inh inactive.
Screening CC(C)CCn1c(Sc2nc3ccccc3o2)nc2c1c(=O)[nH]c(=O)n2C returned SARS 3CLpro inh inactive, VHR inh abs inactive, CCHF vOTU inh inactive, RecA intein inh 31.1 and GFP chromophore 5.03.
Screening Cc1[nH][nH]c(=O)c1C(c1ccc(N(C)C)c(Br)c1)c1c(C)[nH][nH]c1=O returned SARS 3CLpro inh inactive, VHR inh abs inactive, CCHF vOTU inh inactive, RecA intein inh 97 and GFP chromophore 0.47.
CS(=O)(=O)c1cnc(-c2ccccc2)nc1Sc1ccc(F)cc1 was read as SARS 3CLpro inh inactive, VHR inh abs inactive, CCHF vOTU inh inactive and RecA intein inh inactive.
For O=C1NC[C@H](CCCCN2CCN(CCc3ccc(O)cc3)C(=O)C2=O)N(CCC2CCCCC2)C1=O the results were CCHF vOTU inh inactive.
`CCc1cccc(NC(=O)CSCc2cc(=O)[nH][nH]2)c1` gave SARS 3CLpro inh inactive, VHR inh abs inactive, CCHF vOTU inh inactive, RecA intein inh 81 and GFP chromophore 12.
COC(=O)c1cccc(NS(=O)(=O)c2cccs2)c1C was read as SARS 3CLpro inh inactive, VHR inh abs inactive, CCHF vOTU inh inactive and RecA intein inh inactive.
Screening Cc1ccccc1N1C(=O)c2ccccc2C1Nc1cccnc1 (stereo not given) returned SARS 3CLpro inh inactive, VHR inh abs inactive, CCHF vOTU inh inactive, RecA intein inh 33 and GFP chromophore inactive.
Screening CCc1ccccc1N1C(=O)C(Cl)=C(N2CCOCC2)C1=O returned SARS 3CLpro inh inactive, VHR inh abs inactive, CCHF vOTU inh inactive, RecA intein inh 67 and GFP chromophore 9.9.
For CC(C)(C)OC(=O)C[C@H]1C/C=C\C[C@@H](CC(=O)N(CCO)Cc2ccccc2)C(=O)N[C@@H](Cc2ccccc2)COC1=O the results were CCHF vOTU inh inactive.
CCc1ccc(Nc2nnc(SCC(=O)c3c(N)n(C4CC4)c(=O)[nH]c3=O)s2)cc1 was read as CCHF vOTU inh inactive.
For N#CC1=C(N)Oc2n[nH]c(-c3cccs3)c2C1c1cccnc1 (stereo not given) the results were SARS 3CLpro inh inactive, VHR inh abs inactive, CCHF vOTU inh inactive, RecA intein inh 68.9 and GFP chromophore inactive.
Screening CCCC(=O)N(C1CC(C)C(C#N)(C#N)C1(C#N)C#N)N(C)C (stereo not given) returned SARS 3CLpro inh inactive, VHR inh abs inactive, CCHF vOTU inh inactive, RecA intein inh 93 and GFP chromophore 4.9.
`O=C(O)/C=C/C(=O)Nc1ccc(C2(c3ccc(NC(=O)/C=C/C(=O)O)cc3)c3ccccc3-c3ccccc32)cc1` gave SARS 3CLpro inh inactive, VHR inh abs inactive, CCHF vOTU inh inactive, RecA intein inh 71 and GFP chromophore 27.
COc1ccc(-c2cc3c(c4c2ccn4C)C2CCC3C2)cc1OC (stereo not given) was read as CCHF vOTU inh inactive.
Screening COC(=O)[C@]12C[C@H](CC(=O)NCC3CCCCC3)C(=O)N(CCc3ccc(OC)c(OC)c3)C1=C[C@H](C1CCCC1)O[C@@H]2C returned CCHF vOTU inh inactive.
`Oc1[nH]c2ccccc2c1N=NC(=S)N1CCOCC1` gave SARS 3CLpro inh inactive, VHR inh abs inactive, RecA intein inh 67 and GFP chromophore inactive.
Cc1ccc(-c2nc3ccc(C)cn3c2Cc2ccccc2C(F)(F)F)cc1 was read as CCHF vOTU inh inactive.
For Cc1ccc(C2C(C#N)=C(N)Oc3n[nH]c(-c4cccs4)c32)cc1 (stereo not given) the results were SARS 3CLpro inh inactive, VHR inh abs inactive, CCHF vOTU inh inactive, RecA intein inh 65.7 and GFP chromophore 7.61.
`Nc1ccc(O)c2ccccc12` gave RecA intein inh 88.5 and GFP chromophore 11.
Screening O=C(C1CCCN1S(=O)(=O)c1ccccc1[N+](=O)[O-])N1CCN(c2ccccc2)CC1 (stereo not given) returned CCHF vOTU inh inactive.
Cc1cc2c3c(c1)C(C)CC(C)(C)N3C(=O)C2=C(C#N)C#N (stereo not given) was read as SARS 3CLpro inh inactive, VHR inh abs inactive, CCHF vOTU inh inactive, RecA intein inh 39 and GFP chromophore 3.7.
`COC(=O)c1ccccc1NC1=C/C(=N\S(=O)(=O)c2ccc(C(=O)O)cc2)c2ccccc2C1=O` gave SARS 3CLpro inh inactive, VHR inh abs inactive, RecA intein inh 63 and GFP chromophore inconclusive.
Screening CC(=O)Oc1ccc(-n2c(=O)c3ccccc3c3ccccc3c2=O)cc1 returned SARS 3CLpro inh inactive, VHR inh abs inactive, CCHF vOTU inh inactive and RecA intein inh inactive.
O=C1C(Cl)=C(N2CCOCC2)C(=O)N1c1ccc(Br)cc1 was read as SARS 3CLpro inh inactive, VHR inh abs inactive, CCHF vOTU inh inactive, RecA intein inh 53 and GFP chromophore 2.5.

Screening data deposited in PubChem by several laboratories.
